C diff growth = inhibitors of Clostridium difficile growth; AID 1259249; Clostridium difficile clinical isolate growth, OD600, 24 h; stronger effect = lower value; hit rate 0.25% among 86,000; growth activity, negative = inhibition, % at 16 µg/mL (by protocol);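 active = mean growth activity at or below -80% and every replicate also at or below -80%; inconclusive = mean at or below -80% but some replicate above -80%; inactive = mean growth activity above -80%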;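 also: 0% = DMSO wells and -100% = levofloxacin 16 µg/mL wells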
T cruzi growth-1 = inhibitors of T. cruzi proliferation | hit rate 5.9% among 77,000 | inhibition, % at 8.34 µM | T. cruzi beta-gal in NIH3T3, GalScreen luminescence, 90 h;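 active = mean inhibition above about 93%, with at least 55% of replicates each passing it, limit read from the data, passing the limit was not always enough; inconclusive = only one of those two conditions holds; inactive = neither condition holds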
Pf Dd2 inh = P. falciparum Dd2 growth inhibition. SYBR Green, 72 h; stronger effect = lower value. activity change, % at 10 µM. hit rate 2.3% among 94,000. AID 1159554; in the data active = activity change below about -80%; inconclusive = no clear call, values can overlap the other calls
T cruzi growth-2 = Trypanosoma cruzi proliferation inhibition; shares compounds with T cruzi growth-1; T. cruzi beta-gal in NIH3T3, GalScreen luminescence, 90 h; inhibition, % at 8.35 µM; hit rate 72% among 5,600; AID 651739;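 active = mean replicate inhibition above about 95% and at least 55% of replicates individually reaching it, limit read from the data; inconclusive = only one of the two criteria is met; inactive = neither criterion is met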
T cruzi growth-3 = Trypanosoma cruzi proliferation inhibition; shares compounds with T cruzi growth-1; T. cruzi beta-gal in NIH3T3, GalScreen luminescence, 90 h; inhibition, % at 2.09 µM; hit rate 21% among 5,600;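 active = mean inhibition above about 95%, with at least 55% of replicates also reaching it, limit read from the data; inconclusive = meets just one of the two conditions; inactive = meets neither condition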;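 also: plate controls were neutral control median for no effect and positive control median for full effect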
NIH3T3 tox = kills mouse NIH/3T3 fibroblasts | cytotoxicity (signal decrease), % at 8.35 µM | hit rate 14% among 5,600 | shares compounds with T cruzi growth-1 | NIH/3T3 viability, CellTiter-Glo ATP luminescence, 90 h | AID 651742;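 active = mean signal decrease across replicates above about 35% based on untreated-well scatter, with enough replicates individually passing, limit read from the data; inconclusive = no rule stated though some were filed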;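 also: 0% = median of neutral control wells and 100% = median of positive control wells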
NIH3T3 tox 2 = kills mouse NIH/3T3 fibroblasts. AID 651744. hit rate 56% among 5,600. NIH/3T3 viability, CellTiter-Glo ATP luminescence, 90 h. inhibition, % at 24.9 µM. shares compounds with T cruzi growth-1;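 active = mean loss of cell viability signal at or above a set limit, and enough replicates individually reaching it; inconclusive = meets only the mean limit or only the replicate share; inactive = meets neither condition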;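 also: 0% = median of neutral control wells and 100% = median of positive control wells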
Numbers without * were called inactive; u = inconclusive; x = no result given; + = active, no number. Sampled rows, rich in hits. Any-hit rate of the full collection: about 6.8%.

SMILES	C diff growth	T cruzi growth-1	Pf Dd2 inh	T cruzi growth-2	T cruzi growth-3	NIH3T3 tox	NIH3T3 tox 2
O=C(Cc1ccccc1)N1CCCCN2[C@H](CO)[C@@H](c3ccc(C#CC4(O)CCCC4)cc3)[C@@H]2C1	-1.4	37.9	-5.0	x	x	x	x
N#Cc1cccc(-c2ccc([C@@H]3[C@H](CO)N4CCCCN(C(=O)Cc5ccccc5)C[C@@H]34)cc2)c1	-5.3	99.5*	-23.7	104.0*	40.1	-0.7	57.4*
COC(=O)[C@@H]1[C@@H](CO)[C@@H]2Cn3c(cccc3=O)[C@H]1N2C(=O)C1CC1	-6.7	3.7	x	x	x	x	x
O=C(NC[C@H]1CC[C@@H]2NC[C@@H]2O1)C1CCCC1	-2.8	x	4.8	x	x	x	x
CC=Cc1ccc2n(c1=O)C[C@@H]1[C@@H](CO)[C@H](C(=O)OC)[C@H]2N1CC1CCCCC1 (mixture of isomers)	1.2	22.9	3.9	x	x	x	x
O=C(Cc1ccccc1)N1CCCCN2[C@@H](CO)[C@H](c3ccc(C#Cc4ccccc4)cc3)[C@@H]2C1	2.5	111.1*	-59.7	108.3*	104.9*	43.2*	103.1*
C/C=C/c1ccc(C2[C@H]3CNC[C@@H]2N3CC2CC2)cc1 (stereo partly drawn)	49.8	x	8.3	x	x	x	x
COC(=O)[C@@H]1[C@@H](CO)[C@@H]2Cn3c(ccc(-c4ccccc4)c3=O)[C@H]1N2C(=O)c1ccccc1F	0.9	77.3	6.6	x	x	x	x
COC(=O)[C@@H]1[C@@H](CO)[C@@H]2Cn3c(ccc(-c4cccc(C(=O)N(C)C)c4)c3=O)[C@H]1N2CC1CC1	-0.9	x	40.6	x	x	x	x
COC(=O)[C@H]1[C@H](CO)[C@H]2Cn3c(ccc(-c4ccccc4)c3=O)[C@@H]1N2CC1CCCC1	-13.0	x	-7.9	x	x	x	x
O=C(Cc1ccncc1)N1CCCCN2[C@H](C1)[C@@H](c1ccc(C#Cc3ccccc3F)cc1)[C@@H]2CO	-5.0	42.7	-59.3	x	x	x	x
COC(=O)[C@@H]1[C@@H](CO)[C@@H]2Cn3c(ccc(C4=CCCCC4)c3=O)[C@H]1N2Cc1ccccn1	2.1	94.6	10.3	x	x	x	x
COC(=O)[C@@H]1[C@@H](CO)[C@@H]2Cn3c(ccc(C4=CCCCC4)c3=O)[C@H]1N2CC1CCCCC1	-0.8	x	-33.9	x	x	x	x
COC(=O)[C@@H]1[C@@H](CO)[C@@H]2Cn3c(ccc(-c4ccccc4F)c3=O)[C@H]1N2CC1CCCC1	-1.7	+	x	67.5	2.0	22.3	42.1*
O=C(Cc1ccccc1)N1CCCCN2[C@@H](CO)[C@@H](c3ccc(C#Cc4ccccc4)cc3)[C@@H]2C1	-1.6	106.2*	-55.5	99.9*	102.0*	120.5*	104.8*
COc1ccc(-c2ccc([C@@H]3[C@H]4CN(C(=O)Cc5ccncc5)CCCCN4[C@H]3CO)cc2)cc1	-9.8	84.3	-7.7	x	x	x	x
O=C(Cc1ccccn1)N1CCCCN2[C@H](C1)[C@@H](c1ccc(-c3ccccc3)cc1)[C@@H]2CO	-9.2	72.6	6.6	x	x	x	x
O=C(Cc1ccccc1)N1CCCCN2[C@H](CO)[C@H](c3ccc(C#CC4(O)CCCC4)cc3)[C@H]2C1	-1.5	99.9*	-10.5	61.9	53.2	-7.8	30.4*
O=C(Cc1ccccc1)N1CCCCN2[C@H](CO)[C@@H](c3ccc(-c4ccccc4)cc3)[C@H]2C1	57.7	99.9*	0.4	u	35.9	11.3	105.2*
COc1ccc(C#Cc2ccc([C@@H]3[C@@H](CO)N4CCCCN(C(=O)Cc5ccccc5)C[C@H]34)cc2)cc1	5.9	76.1	-32.5	x	x	x	x
N#Cc1ccc(-c2ccc([C@H]3[C@@H](CO)N4CCCCN(C(=O)Cc5ccccc5)C[C@@H]34)cc2)cc1	-6.3	80.9	28.5	x	x	x	x
CCCNC(=O)[C@@H]1[C@@H](CO)[C@@H]2Cn3c(cccc3=O)[C@@H]2N1CC	-5.0	x	-8.2	x	x	x	x
O=C(Cc1ccccc1)N1CCCCN2[C@H](CO)[C@H](c3ccc(-c4ccccc4)cc3)[C@H]2C1	47.3	10.4	-11.6	x	x	x	x
O=C(Cc1ccccc1)N1CCCCN2[C@H](CO)[C@H](c3ccc(C#Cc4ccccc4)cc3)[C@@H]2C1	-1.5	119.8*	-24.0	102.2*	115.4*	26.8	103.3*
O=C(Cc1ccncc1)N1CCCCN2[C@@H](CO)[C@H](c3ccc(C#Cc4ccccc4F)cc3)[C@@H]2C1	-6.6	112.5*	-42.1	112.0*	79.1	49.8*	103.8*
SMILES	C diff growth	T cruzi growth-1	Pf Dd2 inh	T cruzi growth-2	T cruzi growth-3	NIH3T3 tox	NIH3T3 tox 2
COc1ccc(C#Cc2ccc([C@@H]3[C@H](CO)N4CCCCN(C(=O)Cc5ccccc5)C[C@@H]34)cc2)cc1	8.7	112.1*	-77.3	100.8*	105.3*	22.4	106.4*
Cc1ccccc1-c1ccc([C@@H]2[C@@H](CO)N3CCCCN(C(=O)Cc4ccccn4)C[C@@H]23)cc1	-6.8	37.6	-46.5	x	x	x	x
COC(=O)[C@H]1[C@H](CO)[C@H]2Cn3c(ccc(C4=CCCCC4)c3=O)[C@@H]1N2Cc1ccccn1	0.1	100.8*	8.4	-19.9	-4.3	-4.1	3.8
O=C(Cc1ccccc1)N1CCCCN2[C@H](C1)[C@H](c1ccc(-c3ccccc3)cc1)[C@@H]2CO	50.0	40.5	5.7	x	x	x	x
COc1ccc(C#Cc2ccc([C@@H]3[C@H]4CN(C(=O)Cc5ccccc5)CCCCN4[C@H]3CO)cc2)cc1	0.3	98.7*	-46.3	93.4	103.3*	2.6	105.4*
N#Cc1ccc(-c2ccc([C@H]3[C@H]4CN(C(=O)Cc5ccccc5)CCCCN4[C@H]3CO)cc2)cc1	0.7	46.3	26.3	x	x	x	x
CC[C@H]1C=C(C(=O)N[C@@]2(C(=O)O)C[C@H]2CC)[C@H]2CCC(=O)[C@H]2C1	-0.9	x	x	x	x	x	x
COc1ccc(C#Cc2ccc([C@H]3[C@@H](CO)N4CCCCN(C(=O)Cc5ccccc5)C[C@@H]34)cc2)cc1	-1.5	87.3	-34.1	x	x	x	x
COc1ccc(-c2ccc([C@@H]3[C@@H](CO)N4CCCCN(C(=O)Cc5ccncc5)C[C@@H]34)cc2)cc1	-5.2	51.8	-55.0	x	x	x	x
O=C(Cc1ccncc1)N1CCCCN2[C@H](CO)[C@@H](c3ccc(-c4ccncc4)cc3)[C@H]2C1	-7.2	116.2*	17.0	-13.0	-10.8	7.5	4.6
COCC#Cc1ccc([C@H]2[C@H](CO)N3CCCCN(C(=O)Cc4ccccn4)C[C@@H]23)cc1	-7.9	70.7	-50.9	x	x	x	x
Cc1cccc(S(=O)(=O)N2[C@@H]3Cn4c(ccc(-c5ccc(F)cc5)c4=O)[C@H]2[C@@H](C(=O)O)[C@@H]3CO)c1	x	-40.2	x	x	x	x	x
COc1ccc(C#Cc2ccc([C@@H]3[C@@H](CO)N4CCCCN(C(=O)Cc5ccncc5)C[C@H]34)cc2)cc1	0.8	110.6*	-50.9	106.7*	80.7	31.3	105.8*
N#Cc1cccc(-c2ccc([C@H]3[C@@H](CO)N4CCCCN(C(=O)Cc5ccccc5)C[C@H]34)cc2)c1	1.7	108.6*	5.7	111.0*	80.7	18.9	55.7*
